Compound activity deposited in PubChem BioAssay by several laboratories.
A3G deaminase = APOBEC3G DNA deaminase inhibitors, primary screen, biochemical, fluorescence, single-stranded DNA substrate, uHTS | DNA dC->dU-editing enzyme APOBEC-3G (Homo sapiens), Q9HC16 | recombinant A3G, ssDNA deamination FAM/TAMRA fluorescence | inhibition, % at 20 µM | 0.28% of 330,000 active;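 active = inhibition of at least 40% at 20 µM, with no more than 30% in the related APOBEC3A deaminase screen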;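 note: plate controls were DMSO wells with A3G for no effect and wells lacking A3G enzyme for full effect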
APOBEC3A inh = APOBEC3A ssDNA deaminase inhibitors, primary screen, selectivity assay for APOBEC3G inhibitor project, biochemical, FAM/TAMRA oligo cleavage fluorescence. recombinant A3A, FAM/TAMRA ssDNA deamination fluorescence. 0.41% of 330,000 active. inhibition, % at 20 µM. DNA dC->dU-editing enzyme APOBEC-3A (Homo sapiens), P31941;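 active = at least 40% inhibition at 20 µM here, with at most 30% in a related deaminase screen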;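 note: plate controls were A3A with DMSO for no effect and wells lacking A3A enzyme for full effect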
Target sequence (P31941 whole entry, looked up): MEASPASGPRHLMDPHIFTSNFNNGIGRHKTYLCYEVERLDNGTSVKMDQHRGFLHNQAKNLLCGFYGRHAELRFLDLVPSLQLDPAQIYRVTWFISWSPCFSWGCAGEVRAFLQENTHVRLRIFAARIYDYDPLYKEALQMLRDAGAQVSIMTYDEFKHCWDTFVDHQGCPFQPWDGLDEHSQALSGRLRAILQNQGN
esBAF inh = Bmi1 luciferase reporter increase in mESCs, primary screen, esBAF inhibitor project, mouse ES cells, Bmi1 luciferase knock-in, single point | 24 h; 100% = twice the neutral-well signal | reporter increase, % at 12.5 µM | 2% of 350,000 active; in the data active = activation above about 40%;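 note: 0% = median of the plate's neutral control wells and 100% = double that signal; a rise in the Bmi1 reporter signal indicates esBAF inhibition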
MITF act = activators of MITF-driven TRPM1 promoter reporter, primary screen, cell-based, SK-MEL-5, luciferase, single point. 0.75% of 300,000 active. activation, % at 12.5 µM. SK-MEL-5 TRPM1-promoter luciferase, 24 h; % of positive control, neutral wells = 0;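 active = mean activation of at least 80% with every replicate also reaching 80%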;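 note: 0% = neutral control wells and 100% = parthenolide positive control wells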
Wnt act = Wnt/beta-catenin pathway activators, primary screen, cell-based, plate reader, single point. AID 743398, 2014. 1.2% of 300,000 active. activation, % at 9.35 µM. Wnt/beta-catenin reporter cell assay, activator; in the data active = activation above about 30%, passing the limit was not always enough;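 note: 0% = neutral control wells and 100% = positive control wells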
PHOSPHO1 block = PubChem AID 1565; 1.1% of 290,000 active; Phosphoethanolamine/phosphocholine phosphatase (Homo sapiens), Q8TCT1; recombinant PHOSPHO1, absorbance phosphatase assay; inhibition, % at 13.3 µM; in the data active = inhibition above about 60%
Target sequence (Q8TCT1 whole entry, looked up): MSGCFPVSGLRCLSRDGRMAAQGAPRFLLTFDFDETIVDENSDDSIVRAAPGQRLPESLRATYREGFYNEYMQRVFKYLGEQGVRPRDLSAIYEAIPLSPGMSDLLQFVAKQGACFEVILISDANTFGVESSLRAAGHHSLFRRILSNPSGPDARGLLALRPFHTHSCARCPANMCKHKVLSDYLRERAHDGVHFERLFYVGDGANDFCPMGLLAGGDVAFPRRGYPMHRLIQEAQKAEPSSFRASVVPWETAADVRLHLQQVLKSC
APOBEC3A confirm = APOBEC3A deaminase inhibitors, retest, confirmation, selectivity assay for APOBEC3G inhibitor project, biochemical, single concentration, fluorescence readout; shares compounds with APOBEC3A inh; recombinant A3A, ssDNA deaminase UDG fluorescence assay; inhibition, % at 20 µM; 63% of 1,400 active;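 active = inhibition reaching a set limit, 80% of the first screen's cutoff, at 20 µM in any replicate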;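 note: plate controls were DMSO wells with A3A for no effect and wells lacking A3A enzyme for full effect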
UDG A3A counter = E. coli UDG inhibitors, confirmation, counter-screen for APOBEC3A inhibitor project, biochemical, single concentration, fluorescence, FAM/TAMRA oligo; 1,000 tested, under 10 active; inhibition, % at 20 µM; shares compounds with APOBEC3A inh; UDG counterscreen, FAM/TAMRA uracil oligo fluorescence; call rule not given here
Active calls of the source: *; u = inconclusive; x = no result shown. Most compounds without a hit are left out; they make up all but 3.6% or so of the library.

SMILES	A3G deaminase	APOBEC3A inh	esBAF inh	MITF act	Wnt act	PHOSPHO1 block	APOBEC3A confirm	UDG A3A counter
COC(=O)[C@@H]1[C@@H](CO)[C@@H]2Cn3c(ccc(-c4ccccc4F)c3=O)[C@H]1N2CC1CCCC1	x	x	3.3	x	x	x	x	x
C[N+]1(C)CCN(c2ccccc2)CC1	27.2	73.0*	0.9	5.1	-1.6	18.2	77.7*	0.0
C[n+]1ccc(-c2ccncc2)cc1	25.2	74.1*	-11.6	0.6	-0.6	91.7*	76.6*	-2.8
CCOc1c(P(=S)(N(C)C)N(C)C)c(C)nn1-c1ccccc1	5.3	42.1*	x	4.7	x	0.1	4.1	x
COC(=O)[C@H]1[C@H](CO)[C@H]2Cn3c(ccc(C4=CCCCC4)c3=O)[C@@H]1N2C(=O)CC1CC1	x	x	-2.2	x	x	x	x	x
COC(=O)[C@@H]1[C@@H](CO)[C@@H]2Cn3c(ccc(C4=CCCCC4)c3=O)[C@H]1N2Cc1cccnc1	x	x	-1.0	x	x	x	x	x
COC(=O)[C@H]1[C@H](CO)[C@H]2Cn3c(ccc(-c4cccc(OC)c4)c3=O)[C@@H]1N2CC1CC1	x	x	4.8	x	x	x	x	x
CCOc1ccccc1N=C1SCCCN1C	22.1	46.6*	-8.0	3.3	4.3	92.4*	73.1*	0.6
CN(C)C(=O)Oc1ccc2c(c1)O/C(=C\c1cccc(Cl)c1)C2=O	-8.6	-1.7	u	64.5	4.1	43.7	x	x
C[N+]1(C)C2CCC1CC(OC(=O)c1ccccc1)C2 (centres undefined)	16.8	50.5*	-5.0	-2.4	1.4	12.9	67.0*	1.3
C[N+]12CCC(CC1)C(C(O)(c1cccc(Cl)c1)c1cccc(Cl)c1)C2 (centres undefined)	19.7	86.5*	x	x	-1.7	-48.8	75.3*	2.7
Oc1ccc2c3c1O[C@H]1c4[nH]c5c(c4CC4(O)C(C2)N(CC2CC2)CCC314)CC1(O)[C@H]2Cc3ccc(O)c4c3[C@@]1(CCN2CC1CC1)C5O4 (some centres undefined)	x	x	x	x	2.6	x	x	x
COc1ccc(C(C)=O)cc1CN1CC=C(c2ccccc2)CC1	4.8	55.8*	1.6	-7.6	x	6.3	32.6*	-2.3
CC(C)(C)C(=O)c1cn(CC(=O)NCc2ccco2)c2ccccc12	14.8	59.0*	x	84.8*	-1.3	-11.4	45.5*	-1.6
Cc1ccc2c(c1Cl)NC(C(=O)O)C1CC(Sc3ccccc3[N+](=O)[O-])C(Cl)C21 (centres undefined)	24.7	41.4*	x	8.8	x	-98.4	29.1	x
CCC(=O)N1[C@@H]2c3ccc(-c4ccc(F)cc4)c(=O)n3C[C@H]1[C@H](CO)[C@H]2C(=O)OC	x	x	1.9	x	x	x	x	x
COC(=O)C[C@H]1CC[C@@H]2NC[C@H](O)COC[C@H]2O1	x	x	0.1	x	x	x	x	x
CCCNC(=O)N1[C@@H]2Cn3c(ccc(-c4ccccc4OC)c3=O)[C@H]1[C@@H](C(=O)O)[C@@H]2CO	x	x	-0.1	x	x	x	x	x
COc1ccc(-n2c(C)cc(C(=O)C[N+]34CCN(CC3)CC4)c2C)cc1	9.7	59.5*	-6.0	-3.0	-1.1	-14.8	70.3*	1.6
CC(C)[N+]12CCC(CC1)C(C(O)(c1ccccc1)c1ccccc1)C2 (centres undefined)	x	x	x	x	0.6	15.7	63.1*	x
COc1cc2c(cc1OC)-c1c(OC)c(OC)cc3c1[C@H](C2)[N+](C)(C)CC3	23.3	83.1*	-7.9	-1.3	-0.2	32.9	71.0*	-1.3
CN1[C@@H]2c3cccc(=O)n3C[C@H]1[C@H](CO)[C@H]2C(=O)NCC1CC1	x	x	-0.1	x	x	x	x	x
COC(=O)[C@H]1[C@H](CO)[C@H]2Cn3c(ccc(C4=CCCCC4)c3=O)[C@@H]1N2Cc1ccccn1	x	x	-1.9	x	x	x	x	x
O=C1OCCC1C(=O)c1ccccc1 (centres undefined)	x	x	x	x	0.3	x	x	x
CCN(CC)C(=O)c1ccc2c(c1)C1C(Cl)C(Sc3ccccc3[N+](=O)[O-])CC1C(C(=O)O)N2 (centres undefined)	34.4	16.4	x	-8.7	x	-20.9	x	x
SMILES	A3G deaminase	APOBEC3A inh	esBAF inh	MITF act	Wnt act	PHOSPHO1 block	APOBEC3A confirm	UDG A3A counter
CCCN1[C@@H]2Cn3c(ccc(-c4ccc(F)cc4)c3=O)[C@H]1[C@@H](C(=O)OC)[C@@H]2CO	x	x	3.5	x	x	x	x	x
COC(=O)[C@@H]1[C@@H](CO)[C@@H]2Cn3c(ccc(-c4ccc(OC)cc4)c3=O)[C@H]1N2C(=O)c1ccccc1F	x	x	1.1	x	x	x	x	x
O=C(Cc1cccnc1)N1CCCCN2[C@H](CO)[C@H](c3ccc(C#CC4(O)CCCC4)cc3)[C@H]2C1	x	x	5.4	x	x	x	x	x
C[N+]1(C)C2CCC1CC(OC(=O)C(CO)c1ccccc1)C2 (centres undefined)	17.0	67.6*	-3.3	-14.6	0.5	-10.0	73.9*	-3.5
CCN(CC)P(=O)(c1n(CC)cc[n+]1CC)N(CC)CC	28.0	85.6*	x	-3.4	-0.6	-79.1	73.0*	-2.2
Cc1cc(C(=O)CN2CCCC2)c(C)n1-c1ccc(F)cc1	0.9	4.6	x	5.7	1.1	29.7	x	x
CN1C(=O)NC(=O)/C(=C\c2ccc([N+](=O)[O-])o2)C1=O	26.2	65.2*	-3.9	-6.0	x	-10.0	54.5*	x
CN(C)CC1CCCCC1OC(=O)Cc1ccc(Cl)c([N+](=O)[O-])c1 (centres undefined)	14.7	54.7*	-6.4	-19.2	-2.2	2.2	74.4*	1.2
COC(=O)[C@@H]1[C@@H](CO)[C@@H]2Cn3c(ccc(-c4cccc(F)c4)c3=O)[C@H]1N2Cc1ccccc1	x	x	4.1	x	x	x	x	x
Cc1ccc2c(c1)C1C[N+](C)(CC(=O)c3ccc(Cl)cc3Cl)CCC1N2C(=O)c1ccc(F)cc1 (centres undefined)	12.6	78.7*	34.8	46.1	17.6	x	79.2*	-1.8
CCC(CO)(C(=O)OC1C[N+]2(C)CCC1CC2)c1ccccc1 (centres undefined)	10.8	55.9*	5.6	-5.6	-0.2	-9.8	70.5*	-2.4
